ChEMBL document CHEMBL3988442, “University of Dundee, Small-Polar-MMV Screening Library” (2021)
The whole screen tested about 48,000 compounds, of which about 13,000 (27%) showed an effect of 50% or more. The list shows a part of the results.

Tested on: Wolbachia pipientis
Assay: Anti-Wolbachia Cell-Based Screen
Type: functional
Set-up: scale not given: in the data most compounds retested in dose-response had high values
Conditions: 5 µM

| Structure (SMILES) | Percent Effect |
| --- | --- |
| CNC(=O)CN1CCOCC2(CCCN(Cc3ccoc3)C2)C1 (stereo unspecified) | 84.78% |
| CN(Cc1ccc(F)cc1)C(=O)CN1CCOC(Cn2cncn2)C1 (stereo unspecified) | -5.304% |
| CN(C(=O)CN1CCC(c2cc3ccccc3[nH]2)CC1)C(C)(C)C#N | -0.1259% |
| CC(=O)c1c(C)cc(C)c(Cn2ccnc2S(C)(=O)=O)c1C | -6.43% |
| CC1CN(C(=O)NCCCn2cncn2)CCO1 (stereo unspecified) | -6.452% |
| CCN(CCNC(=O)c1cccnc1OCCOC)C1CC1 | 95.99% |
| Cn1cc(N2CCN(c3ccc(C#N)cc3Br)CC2=O)cn1 | -23.45% |
| Cc1ccccc1N1CCCN(CC2(O)CCCNC2)CC1 (stereo unspecified) | -10.43% |
| CC(C)NC(=O)C1CN(Cc2ccsc2)Cc2ccnn2C1.O=C(O)C(F)(F)F.O=C(O)C(F)(F)F (stereo unspecified) | 1.409% |
| CCN1CC(=O)NCC12CCN(C(=O)c1ccco1)C2.O=C(O)C(F)(F)F (stereo unspecified) | -12.24% |
| COc1ccccc1C(=O)N1Cc2cc(C)ccc2OCC1CN(C)C.Cl (stereo unspecified) | -11.9% |
| CN(C)C(=O)N[C@@H]1CN(Cc2ccc3c(c2)OCO3)[C@@H]2CCCO[C@@H]21.O=C(O)C(F)(F)F | -22.69% |
| CC1(C)CC1(C(=O)N1CC(c2cccnc2)C1)c1ccc(F)cc1 (stereo unspecified) | -9.092% |
| Cc1cc(C)c(CNC(=O)NCc2nnc3n2CCCCC3)c(=O)[nH]1 | -9.467% |
| COC(=O)C(C)NCc1ccc2[nH]c(C)c(C)c2c1 (stereo unspecified) | -1.475% |
| CN(Cc1cccnc1)[C@@H]1CN(Cc2ccccn2)[C@@H]2CCCO[C@H]12 | 150.6% |
| Cc1ccc(C(=O)NS(=O)(=O)c2ccc3c(c2)OCCCO3)o1 | -8.261% |
| CC(C)NC(=O)N1CCC2(CC1)C(=O)NCCN2Cc1ccccc1.O=C(O)C(F)(F)F | -27.1% |
| CC(C)c1nn(C)c(N(C)C)c1CNC1CCN(CC2CC2)CC1 | -26.39% |
| CCc1nc(N2CCN(c3ncccc3C#N)CC2)c2cnn(C)c2n1 | -1.782% |
| Cc1cc(C)n(CC2CN(CCC(=O)NC3CCCCC3)CCO2)n1 (stereo unspecified) | 118.1% |
| CCN1CCC(NC(=O)NC2CCOc3ccc(Br)cc32)CC1 (stereo unspecified) | -7.217% |
| CN(CC(=O)N1CCCC1)C(=O)c1ccccc1Nc1ccccc1 | -0.554% |
| CC(=O)N1CCN(C(=O)CN2CCN(c3cccc(C)c3)CC2)CC1 | 4.87% |

| Structure (SMILES) | Percent Effect |
| --- | --- |
| CSCC(=O)N1C[C@H]2CC[C@@H]1CN(C1Cc3ccccc3C1)C2 | 0.6506% |
| Cc1ccc(-c2cc(CNC(=O)N3CCOC(C)C3)on2)cc1 (stereo unspecified) | -4.045% |
| CN(C)S(=O)(=O)N1CCC2(CC1)CC(Oc1ccccn1)CO2.O=C(O)C(F)(F)F (stereo unspecified) | -11.89% |
| COCCC1COC2(CCN(C(C)=O)CC2)C1 (stereo unspecified) | -6.336% |
| O=S(=O)(CC1CCCCC1)NCc1ccnc(O)c1 | -10.25% |
| CCN(Cc1noc(C)n1)C(=O)C(c1ccc(C)cc1)N(C)C (stereo unspecified) | -5.423% |
| Cc1nnc(N2CCCC(C(=O)c3cccc(Cl)c3)C2)o1 (stereo unspecified) | -20.06% |
| Cc1ccc([C@@H]2CN(S(=O)(=O)c3ccccc3)C[C@H]2N(C)C)cc1 | -8.566% |
| Cc1nc(CN2CCN(C(=O)CCc3ccco3)CC2)cs1 | 84.98% |
| Cc1nc(O)c2c(n1)CCN(Cc1cc(C)sc1C)CC2 | 92.9% |
| Cc1nc[nH]c1C(=O)N1CCC2(CN(C)C(=O)O2)C1 (stereo unspecified) | -7.833% |
| CC(C)Cc1ncc2c(n1)CN(c1cc(N)nc(N)n1)C2 | 16.38% |
| CCOCc1cnc2n1CCN(C(=O)c1cn(C)c3ccccc13)C2C (stereo unspecified) | 101.9% |
| CCn1cc(NC(=O)NCC(c2cccs2)N(C)C)cn1 (stereo unspecified) | -11.74% |
| CCc1ccc(C(=O)N2C[C@@H]3COC[C@@H](C(=O)NC)[C@@H]3C2)cc1 | -16.14% |
| O=C(O)C(F)(F)F.O=C(O)C(F)(F)F.c1cnc(N2C[C@H]3CCN(CCN4CCCC4)C[C@H]3C2)cn1 | 87.36% |
| COC(=O)N1CCC(NC2CCSCC2)C1 (stereo unspecified) | -0.02013% |
| COc1ccc(-c2nnc([C@H]3CCN(C4CCC4)C3)o2)cc1 | -7.791% |
| CN1CC2(CCN(C(=O)CCCOCc3ccccc3)C2)OC1=O (stereo unspecified) | 107.9% |
| O=C(CN1CCc2[nH]c3ccccc3c2C1)NCc1ccco1 | -4.019% |
| CC(=O)N1CCc2[nH]nc(C(=O)N3CCOCC3)c2C1 | -13.35% |
| CC(=O)NCCc1cc(N2CCN(C(C)=O)CC2)nc(C2CC2)n1 | -7.517% |
| CCc1oc(C(=O)N2CCCC(c3nnn[nH]3)C2)cc1C (stereo unspecified) | -3.531% |
| O=C(NCc1ccccn1)Nc1ccc2[nH]nnc2c1 | -4.844% |

| Structure (SMILES) | Percent Effect |
| --- | --- |
| Cc1cc(O)cc(=O)n1CCCC(=O)Nc1n[nH]c2cc(Br)ccc12 | 109.7% |
| CS(=O)(=O)N[C@@H]1CN(Cc2ccc3ccccc3c2)C[C@H]1O | 117% |
| Cc1ccc(CNC(=O)CN2CCCC(Cn3cncn3)C2)s1 (stereo unspecified) | 2.763% |
| CN(C)CCNC(=O)C1Cc2nc(-c3ccccc3)sc2N1CC1CC1.O=C(O)C(F)(F)F (stereo unspecified) | 101.2% |
| Cc1noc(C(C)N2CCc3[nH]c4ccc(Cl)cc4c3C2)n1 (stereo unspecified) | 55.06% |
| COc1ccc2nnc(CCC(=O)Nc3nc4c(s3)CCC4)n2n1 | 122.5% |
| O=C(NCCn1nc(-n2cncn2)ccc1=O)c1ccsc1 | 90.98% |
| CCN1CC2(CCN(Cc3nc(CSC)no3)CC2)CC1=O | -1.733% |
| COc1cc2c(cc1OC)S(=O)(=O)N(Cc1cccc(C)c1)C2=O | -2.103% |
| COc1ccc(CN)c(OC(F)F)c1.Cl | -5.611% |
| Cc1nc2ccccn2c1CN1C[C@@H](CN2CCOCC2)[C@@H](CO)C1 | -3.894% |
| CNC(=O)C1CN(c2cc(C)ncn2)CCN1Cc1ccccc1 (stereo unspecified) | 91.54% |
| CC(C)Cc1nc(CN2CC(=O)N(C)c3ccccc3C2=O)no1 | -12.92% |
| O=C(NCCOc1ccc2c(c1)OCO2)C1CC(=O)N(C2CC2)C1 (stereo unspecified) | 106.6% |
| CCC(=O)N1CCC2(CC1)CC(N1CCOCC1)c1cc(C)ccc12.O=C(O)C(F)(F)F (stereo unspecified) | 0.6162% |
| Cc1ccccc1C(C)NC(=O)c1ccc(=O)n(C)c1 (stereo unspecified) | 28.6% |
| CCN1CCN(C[C@@H]2CN(c3ncccc3F)C[C@@H]2CO)CC1 | 10.53% |
| Cn1cnc(NC(=O)C2CC(=O)N(c3cccc(F)c3)C2)n1 (stereo unspecified) | 77.24% |
| Cc1cc(-c2c(C)c(-c3cnn(C)c3)nc(N)c2C#N)oc1C | 17.25% |
| Cc1nc2oc(C(=O)N3CCCC3)c(N)c2c2c1CCCC2 | 89.55% |
| NC[C@H]1CC[C@H](C(NC(=O)c2cccc(F)c2)c2ccccn2)CC1 (stereo partly specified) | 1.736% |
| Cc1nc(C)n(CC2CCCN(Cc3ccc4c(c3)OCCO4)C2)n1 (stereo unspecified) | 92.75% |
| Cc1ccc2[nH]c3c(c2c1)CN(C(=O)CN(C)CC1OCCO1)CC3 | 95.71% |
| COC(=O)[C@@H]1Cc2ncn(C)c2CN1S(=O)(=O)c1ccc(C)cc1 | -10.72% |

| Structure (SMILES) | Percent Effect |
| --- | --- |
| Cc1ccccc1CN(C)C(=O)CN1CCCCC1Cn1cncn1 (stereo unspecified) | 13% |
| Cc1nc(CC(=O)NCCN2CCC(c3ccccc3C)C2)cs1 (stereo unspecified) | -10.54% |
| CC(C)CN1CCS(=O)(=O)[C@@H]2CCN(S(=O)(=O)C3CC3)CC[C@@H]21.O=C(O)C(F)(F)F | 4.008% |
| Cc1nc(N2CCN(C)CC2)ncc1C(=O)N1CCCCC1 | 123.3% |
| COc1ccc(C(C)NCc2c[nH]nc2C)cc1OC.Cl (stereo unspecified) | -6.737% |
| CCOc1ccc(CN2C(=O)CC(C)(C(C)C)C2=O)nc1 (stereo unspecified) | -23.31% |
| O=C(c1ccc(Cl)c(Cl)c1)N1CCCCC1C1OCCO1 (stereo unspecified) | 4.358% |
| CCc1nsc(N2CCCN(C(=O)c3ccc(CC)o3)CC2)n1 | 0.3515% |
| c1cncc(NCCNC2CCSC2)c1 (stereo unspecified) | 14.04% |
| Cc1ccc(S(=O)(=O)N2CC[C@@H](O)C2)c(F)c1 | -13.3% |
| CC(C)CNc1nc2c(cc1C(=O)NCC1CC1)CCNCC2 | 3.893% |
| COc1cc(CN2CCCC(Nc3cccc(F)c3)C2)cc(Cl)c1O (stereo unspecified) | 5.248% |
| CCc1cnc(NCCSc2cnn[nH]2)nc1 | 4.76% |
| O=C(NCc1cccs1)NCC(O)c1ccoc1 (stereo unspecified) | 136.2% |
| Cc1ccc(F)cc1S(=O)(=O)NCc1cccc(C(=O)N2CCCC2)c1 | 74.77% |
| CNC(=O)CS(=O)(=O)Cc1coc(-c2ccc(F)cc2)n1 | -9.885% |
| c1ncn(CC2CN(CCCOc3ccc4c(c3)OCO4)CCO2)n1 (stereo unspecified) | 97.52% |
| O=C(Cc1cccc(F)c1)NCCNCC1CNc2ccnn2C1 (stereo unspecified) | 0.2613% |
| Cc1c[nH]nc1C1CCN(S(=O)(=O)N(C)C)CC1 | -12.28% |
| COCCCC1(CO)CCCN(CCc2ccccc2)C1 (stereo unspecified) | -12.43% |
| Cc1nc(C)c(C(=O)N2CCCC2(C)C(=O)NC2CCCC2)s1 (stereo unspecified) | 95.95% |
| Cn1cc(C(=O)N2CCCN(C3Cc4ccccc4C3)CC2)cn1 | -3.221% |
| Cc1ncsc1CN1C[C@@H]2COC[C@]2(CNC(=O)c2ccco2)C1.O=C(O)C(F)(F)F | -13.65% |
| O=C(c1cccnc1N1CCOC(c2ccc(F)cc2)C1)N1CCCC1 (stereo unspecified) | 5.755% |
